Source: the supplement of paper PMC9694430

The molecules below were run on LOC_OS01G14860-cb001 (assay: thermal shift delta Tm vs DMSO control; higher = stronger stabilization (binding)). Settings: 12.5 µM; protein concentration 2 µM.
How it was run: (§1)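 Compounds dissolved in DMSO were added to purified rice kinase domain constructs, which had been expressed in E. coli, for differential scanning fluorimetry. Each well held 19.5 μl of 2 μM kinase in 100 mM potassium phosphate pH 7.5, 150 mM NaCl, 10% glycerol and 5 × SYPRO Orange. Fluorescence was followed from 25°C to 95°C at a rate of 0.05°C/s. Shifts in Boltzmann-fitted melting temperature are triplicate means relative to DMSO-only protein.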
For `COc1cc2ncnc(Nc3ccc(Cl)cc3F)c2cc1OC`, the “thermal shift delta Tm” value was 0.32 °C.
With `Cc1cc(Nc2ncnc3ccc(NC4=NC(C)(C)CO4)cc23)ccc1Oc1ccn2ncnc2c1` [Irbinitinib (ARRY-380, ONT-380)] the “thermal shift delta Tm” value was -1.49 °C.
With `CC1(C)CNc2cc(NC(=O)c3cccnc3NCc3ccncc3)ccc21` [Motesanib Diphosphate (AMG-706)] the “thermal shift delta Tm” value was 0.51 °C.
With `COC(=O)Nc1ccc(-c2nc(N3CCOCC3)c3cnn(C4CCN(C(=O)OC)CC4)c3n2)cc1` the “thermal shift delta Tm” value was 0.21 °C.
With `COc1cc(C(=O)N2CCC(N3CCN(C)CC3)CC2)ccc1Nc1ncc2c(n1)N(C)c1ccccc1C(=O)N2C` the “thermal shift delta Tm” value was -0.08 °C.
With `C=C(C)[C@@H]1CC[C@]2(C)CC[C@]3(C)[C@H](CC[C@@H]4[C@@]5(C)CC[C@H](O)C(C)(C)[C@@H]5CC[C@]43C)[C@@H]12` [Lupeol] the “thermal shift delta Tm” value was 0.11 °C.
`Oc1cccc(-c2nc(N3CCOCC3)c3oc4ncccc4c3n2)c1` was tested, and the “thermal shift delta Tm” value was 0.17 °C.
For `CCn1c(N)c(C(=O)NC)c(=O)c2ccc(C#CC(C)(O)COC)nc21` (stereo not given), the “thermal shift delta Tm” value was 0.21 °C.
In the case of `CCOc1cc(C(=O)N2CCC(N3CCN(C)CC3)CC2)ccc1Nc1ncc2c(n1)N(C1CCCC1)c1ccccc1C(=O)N2C`, the “thermal shift delta Tm” value is reported as 0 °C.
`Cc1ccc(NC(=O)c2cccc(C(C)(C)C#N)c2)cc1Nc1ccc2ncn(C)c(=O)c2c1` was tested, and the “thermal shift delta Tm” value was 0.47 °C.
With `Nc1ccc(-c2ccc3ncc4ccc(=O)n(-c5cccc(C(F)(F)F)c5)c4c3c2)cn1` [Torin 2] the “thermal shift delta Tm” value was 2.07 °C.
For `CCN(CC)CCCC(C)Nc1ccnc2cc(Cl)ccc12` (stereo not given) [Chloroquine Phosphate], the “thermal shift delta Tm” value was 0.13 °C.
For `C[C@@H](N)[C@H]1CC[C@H](C(=O)Nc2ccncc2)CC1`, the “thermal shift delta Tm” value was 0.11 °C.
With `COc1cc(N2CCC(N(C)C)CC2)ccc1Nc1ncc(Cl)c(Nc2ccccc2P(C)(C)=O)n1` the “thermal shift delta Tm” value was 0.31 °C.
With `CCCS(=O)(=O)Nc1ccc(F)c(C(=O)c2c[nH]c3ncc(-c4ccc(Cl)cc4)cc23)c1F` [Vemurafenib (PLX4032, RG7204)] the “thermal shift delta Tm” value was 4.3 °C.
For `CO[C@H]1C[C@@H]2CC[C@@H](C)[C@@](O)(O2)C(=O)C(=O)N2CCCC[C@H]2C(=O)O[C@H]([C@H](C)C[C@@H]2CC[C@@H](OCCO)[C@H](OC)C2)CC(=O)[C@H](C)/C=C(\C)[C@@H](O)[C@@H](OC)C(=O)[C@H](C)C[C@H](C)/C=C/C=C/C=C/1C` [Everolimus (RAD001)], the “thermal shift delta Tm” value was -0.41 °C.
In the case of `COc1ccc(S(=O)(=O)N(CCO)c2ccccc2CN(C)C/C=C/c2ccc(Cl)cc2)cc1` [KN-93 Phosphate], the “thermal shift delta Tm” value is reported as 0.51 °C.
`CN(C[C@@H]1COCCO1)S(=O)(=O)Nc1ccc2ccc3ncc(-c4cnn(C)c4)cc3c(=O)c2c1` was tested, and the “thermal shift delta Tm” value was 0.52 °C.
With `COc1ccc(CCNCc2ccc(OCc3ccc(Cl)nc3)c(OC)c2)cc1OC` the “thermal shift delta Tm” value was 0.35 °C.
`Clc1ccc(C2(c3ccc(-c4cn[nH]c4)cc3)CCNCC2)cc1` was tested, and the “thermal shift delta Tm” value was 0.54 °C.
In the case of `CN(C)Cc1cccc(N/C(=C2\C(=O)Nc3cc(C(N)=O)ccc32)c2ccccc2)c1`, the “thermal shift delta Tm” value is reported as 0.65 °C.
With `CC[C@H](CO)Nc1nc(NCc2ccccc2)c2ncn(C(C)C)c2n1` [Roscovitine (Seliciclib,CYC202)] the “thermal shift delta Tm” value was 0.12 °C.
`Cc1cc(Nc2cc(N3CCN(C)CC3)nc(/C=C/c3ccccc3)n2)n[nH]1` was tested, and the “thermal shift delta Tm” value was 2.99 °C.

These molecules were tested on LOC_OS01G21960-cb002 in the same assay as above. Settings: 12.5 µM; protein concentration 2 µM.
How it was run: as §1
In the case of `CCOc1cc2ncc(C#N)c(Nc3ccc(OCc4ccccn4)c(Cl)c3)c2cc1NC(=O)/C=C/CN(C)C` [Neratinib (HKI-272)], the “thermal shift delta Tm” value is reported as 0.71 °C.
For `COc1cc2nccc(Oc3ccc(NC(=O)Nc4cc(C)on4)c(Cl)c3)c2cc1OC` [Tivozanib (AV-951)], the “thermal shift delta Tm” value was 0.54 °C.
In the case of `O=C1NC(=O)C(c2ccccc2[N+](=O)[O-])=C1Nc1ccc(O)c(Cl)c1`, the “thermal shift delta Tm” value is reported as 1.43 °C.
In the case of `Cc1c(C(=O)N2CCOc3ccc(-c4ccc(N)nc4)cc3C2)ccc(S(C)(=O)=O)c1F`, the “thermal shift delta Tm” value is reported as 0.19 °C.
`Cn1nccc1Nc1nccc(-c2ccn([C@H](CO)c3ccc(Cl)c(F)c3)c(=O)c2)n1` was tested, and the “thermal shift delta Tm” value was 0.94 °C.
For `COc1cc2c(N3CCN(C(=O)Nc4ccc(OC(C)C)cc4)CC3)ncnc2cc1OCCCN1CCCCC1` [Tandutinib (MLN518)], the “thermal shift delta Tm” value was 0.83 °C.
For `C[C@@H]1COCCN1c1cc(=O)n2c(n1)N(Cc1cncc(Cl)c1)[C@H](C(F)(F)F)CC2`, the “thermal shift delta Tm” value was 0.45 °C.
In the case of `COc1ccc(F)c(F)c1C(=O)c1cnc(NC2CCN(S(C)(=O)=O)CC2)nc1N`, the “thermal shift delta Tm” value is reported as 0.93 °C.
With `O=C(NCc1ccccc1)c1csc(Nc2ccncn2)n1` [Thiazovivin] the “thermal shift delta Tm” value was 2.52 °C.
For `CCN(CC)CCCCNc1ncc2cc(-c3cc(OC)cc(OC)c3)c(NC(=O)NC(C)(C)C)nc2n1`, the “thermal shift delta Tm” value was 0.43 °C.
In the case of `O=c1cc(N2CCOCC2)oc2c(-c3ccc4c(c3)OCCO4)csc12`, the “thermal shift delta Tm” value is reported as 0.76 °C.
`Nc1ccc(C(=O)Nc2cccc(-c3nc(N4CCOCC4)c4oc5ncccc5c4n3)c2)cn1` was tested, and the “thermal shift delta Tm” value was 0.56 °C.
`O=C(NC[C@H](O)CO)c1ccncc1Nc1ccc(I)cc1F` was tested, and the “thermal shift delta Tm” value was 0.66 °C.
In the case of `CCOc1cc2ncc(C#N)c(Nc3ccc(F)c(Cl)c3)c2cc1NC(=O)/C=C/CN(C)C` [Pelitinib (EKB-569)], the “thermal shift delta Tm” value is reported as 1.49 °C.
For `COc1cc2ncnc(Nc3ccc(Cl)cc3F)c2cc1OC`, the “thermal shift delta Tm” value was 0.85 °C.
`Cc1cc(Nc2ncnc3ccc(NC4=NC(C)(C)CO4)cc23)ccc1Oc1ccn2ncnc2c1` [Irbinitinib (ARRY-380, ONT-380)] was tested, and the “thermal shift delta Tm” value was -0.98 °C.
`CC1(C)CNc2cc(NC(=O)c3cccnc3NCc3ccncc3)ccc21` [Motesanib Diphosphate (AMG-706)] was tested, and the “thermal shift delta Tm” value was 0.76 °C.
For `COC(=O)Nc1ccc(-c2nc(N3CCOCC3)c3cnn(C4CCN(C(=O)OC)CC4)c3n2)cc1`, the “thermal shift delta Tm” value was 0.37 °C.
With `COc1cc(C(=O)N2CCC(N3CCN(C)CC3)CC2)ccc1Nc1ncc2c(n1)N(C)c1ccccc1C(=O)N2C` the “thermal shift delta Tm” value was -0.12 °C.
For `C=C(C)[C@@H]1CC[C@]2(C)CC[C@]3(C)[C@H](CC[C@@H]4[C@@]5(C)CC[C@H](O)C(C)(C)[C@@H]5CC[C@]43C)[C@@H]12` [Lupeol], the “thermal shift delta Tm” value was 0.67 °C.
In the case of `Oc1cccc(-c2nc(N3CCOCC3)c3oc4ncccc4c3n2)c1`, the “thermal shift delta Tm” value is reported as 0.64 °C.
`CCn1c(N)c(C(=O)NC)c(=O)c2ccc(C#CC(C)(O)COC)nc21` (stereo not given) was tested, and the “thermal shift delta Tm” value was 0.3 °C.
With `CCOc1cc(C(=O)N2CCC(N3CCN(C)CC3)CC2)ccc1Nc1ncc2c(n1)N(C1CCCC1)c1ccccc1C(=O)N2C` the “thermal shift delta Tm” value was 0.3 °C.
For `Cc1ccc(NC(=O)c2cccc(C(C)(C)C#N)c2)cc1Nc1ccc2ncn(C)c(=O)c2c1`, the “thermal shift delta Tm” value was 0.52 °C.
In the case of `Nc1ccc(-c2ccc3ncc4ccc(=O)n(-c5cccc(C(F)(F)F)c5)c4c3c2)cn1` [Torin 2], the “thermal shift delta Tm” value is reported as 1.41 °C.
`CCN(CC)CCCC(C)Nc1ccnc2cc(Cl)ccc12` (stereo not given) [Chloroquine Phosphate] was tested, and the “thermal shift delta Tm” value was 0.63 °C.
`C[C@@H](N)[C@H]1CC[C@H](C(=O)Nc2ccncc2)CC1` was tested, and the “thermal shift delta Tm” value was 0.84 °C.
In the case of `COc1cc(N2CCC(N(C)C)CC2)ccc1Nc1ncc(Cl)c(Nc2ccccc2P(C)(C)=O)n1`, the “thermal shift delta Tm” value is reported as 1.95 °C.
With `CCCS(=O)(=O)Nc1ccc(F)c(C(=O)c2c[nH]c3ncc(-c4ccc(Cl)cc4)cc23)c1F` [Vemurafenib (PLX4032, RG7204)] the “thermal shift delta Tm” value was 2.86 °C.
`CO[C@H]1C[C@@H]2CC[C@@H](C)[C@@](O)(O2)C(=O)C(=O)N2CCCC[C@H]2C(=O)O[C@H]([C@H](C)C[C@@H]2CC[C@@H](OCCO)[C@H](OC)C2)CC(=O)[C@H](C)/C=C(\C)[C@@H](O)[C@@H](OC)C(=O)[C@H](C)C[C@H](C)/C=C/C=C/C=C/1C` [Everolimus (RAD001)] was tested, and the “thermal shift delta Tm” value was 0.16 °C.
In the case of `COc1ccc(S(=O)(=O)N(CCO)c2ccccc2CN(C)C/C=C/c2ccc(Cl)cc2)cc1` [KN-93 Phosphate], the “thermal shift delta Tm” value is reported as 0.96 °C.
For `CN(C[C@@H]1COCCO1)S(=O)(=O)Nc1ccc2ccc3ncc(-c4cnn(C)c4)cc3c(=O)c2c1`, the “thermal shift delta Tm” value was 1.85 °C.
`COc1ccc(CCNCc2ccc(OCc3ccc(Cl)nc3)c(OC)c2)cc1OC` was tested, and the “thermal shift delta Tm” value was 0.01 °C.
For `Clc1ccc(C2(c3ccc(-c4cn[nH]c4)cc3)CCNCC2)cc1`, the “thermal shift delta Tm” value was 0.46 °C.
With `CN(C)Cc1cccc(N/C(=C2\C(=O)Nc3cc(C(N)=O)ccc32)c2ccccc2)c1` the “thermal shift delta Tm” value was 0.45 °C.
`CC[C@H](CO)Nc1nc(NCc2ccccc2)c2ncn(C(C)C)c2n1` [Roscovitine (Seliciclib,CYC202)] was tested, and the “thermal shift delta Tm” value was 0.12 °C.
For `Cc1cc(Nc2cc(N3CCN(C)CC3)nc(/C=C/c3ccccc3)n2)n[nH]1`, the “thermal shift delta Tm” value was 2.75 °C.
